Assay results reported in ChEMBL document CHEMBL3988442, “University of Dundee, Small-Polar-MMV Screening Library” (2021).
For some of these results: Potency and affinity values are given separately.

Assays:
Parameters in all cases: scale not given: direction of the effect not stated beside the values
[1] = target: Protein translocase subunit SecA (Escherichia coli (strain K12)) (UniProt P10408); experiment: Assay to Identify E. coli SecA ATPase Inhibitors; assay type: functional; conditions: 30 µM
Protein translocase subunit SecA (Escherichia coli (strain K12)), sequence (P10408 whole entry): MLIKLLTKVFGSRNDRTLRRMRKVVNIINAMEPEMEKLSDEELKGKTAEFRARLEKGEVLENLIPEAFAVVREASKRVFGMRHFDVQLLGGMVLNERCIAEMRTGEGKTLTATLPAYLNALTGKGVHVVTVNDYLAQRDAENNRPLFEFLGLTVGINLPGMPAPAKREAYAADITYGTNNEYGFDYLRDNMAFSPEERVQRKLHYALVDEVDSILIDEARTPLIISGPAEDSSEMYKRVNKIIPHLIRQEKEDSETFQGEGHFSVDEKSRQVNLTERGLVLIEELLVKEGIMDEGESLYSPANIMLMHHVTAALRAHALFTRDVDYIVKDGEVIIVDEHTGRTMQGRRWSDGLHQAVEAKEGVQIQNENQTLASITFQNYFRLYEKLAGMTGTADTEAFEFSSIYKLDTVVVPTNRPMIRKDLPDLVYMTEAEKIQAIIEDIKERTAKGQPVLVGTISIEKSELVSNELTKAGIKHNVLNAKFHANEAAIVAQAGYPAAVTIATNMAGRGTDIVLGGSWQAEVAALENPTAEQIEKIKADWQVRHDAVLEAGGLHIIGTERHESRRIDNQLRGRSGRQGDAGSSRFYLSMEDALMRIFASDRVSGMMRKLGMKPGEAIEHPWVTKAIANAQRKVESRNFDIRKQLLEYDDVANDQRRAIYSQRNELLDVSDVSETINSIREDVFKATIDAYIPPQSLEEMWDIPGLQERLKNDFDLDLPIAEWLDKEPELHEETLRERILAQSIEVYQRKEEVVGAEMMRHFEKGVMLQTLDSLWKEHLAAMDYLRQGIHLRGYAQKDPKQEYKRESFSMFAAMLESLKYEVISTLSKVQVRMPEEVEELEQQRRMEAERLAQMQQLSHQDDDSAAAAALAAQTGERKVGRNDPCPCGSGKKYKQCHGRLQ

[2] = target: T1, Ubiquitin-activating enzyme e1, putative (Leishmania donovani (strain BPK282A1)) (UniProt E9BSI1); experiment: Leishmania donovani Ubiquitin Activating Enzyme (LdE1); assay type: functional; conditions: 30 µM
T1 sequence (whole entry): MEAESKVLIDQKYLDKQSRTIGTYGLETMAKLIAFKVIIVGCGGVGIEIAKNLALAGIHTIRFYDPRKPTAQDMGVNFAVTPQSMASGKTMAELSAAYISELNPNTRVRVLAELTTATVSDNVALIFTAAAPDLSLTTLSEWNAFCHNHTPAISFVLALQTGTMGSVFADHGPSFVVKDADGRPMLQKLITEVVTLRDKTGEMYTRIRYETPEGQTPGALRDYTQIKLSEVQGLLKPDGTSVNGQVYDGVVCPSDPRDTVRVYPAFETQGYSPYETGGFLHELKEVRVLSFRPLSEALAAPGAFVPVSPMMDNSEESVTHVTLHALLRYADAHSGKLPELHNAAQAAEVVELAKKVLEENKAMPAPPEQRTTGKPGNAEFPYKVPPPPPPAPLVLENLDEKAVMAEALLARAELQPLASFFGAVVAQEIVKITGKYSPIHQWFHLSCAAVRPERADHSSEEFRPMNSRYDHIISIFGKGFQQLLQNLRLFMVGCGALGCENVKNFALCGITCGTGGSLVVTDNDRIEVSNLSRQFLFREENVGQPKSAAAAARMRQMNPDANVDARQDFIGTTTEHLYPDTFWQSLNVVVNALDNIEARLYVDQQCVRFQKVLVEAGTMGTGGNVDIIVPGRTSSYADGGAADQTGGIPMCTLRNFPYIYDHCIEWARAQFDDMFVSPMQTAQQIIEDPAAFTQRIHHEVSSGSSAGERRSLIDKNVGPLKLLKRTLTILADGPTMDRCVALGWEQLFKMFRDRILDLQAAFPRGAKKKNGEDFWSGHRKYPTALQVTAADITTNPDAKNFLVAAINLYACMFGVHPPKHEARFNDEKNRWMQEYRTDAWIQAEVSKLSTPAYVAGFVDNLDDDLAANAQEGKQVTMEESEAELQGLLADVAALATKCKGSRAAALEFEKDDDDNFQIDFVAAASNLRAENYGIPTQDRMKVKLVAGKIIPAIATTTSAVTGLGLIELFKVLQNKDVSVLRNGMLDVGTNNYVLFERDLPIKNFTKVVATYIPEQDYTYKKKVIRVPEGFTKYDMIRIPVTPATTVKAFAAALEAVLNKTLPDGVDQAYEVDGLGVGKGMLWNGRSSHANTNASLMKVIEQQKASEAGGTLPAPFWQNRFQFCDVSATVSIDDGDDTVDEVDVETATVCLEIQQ

[3] = target: Sialic acid-binding Ig-like lectin 9 (Homo sapiens) (UniProt Q9Y336); experiment: Hs-Siglec9 ALPHAscreen SOP 20170721; conditions: 10 µM
Sialic acid-binding Ig-like lectin 9 (Homo sapiens), sequence (Q9Y336 whole entry): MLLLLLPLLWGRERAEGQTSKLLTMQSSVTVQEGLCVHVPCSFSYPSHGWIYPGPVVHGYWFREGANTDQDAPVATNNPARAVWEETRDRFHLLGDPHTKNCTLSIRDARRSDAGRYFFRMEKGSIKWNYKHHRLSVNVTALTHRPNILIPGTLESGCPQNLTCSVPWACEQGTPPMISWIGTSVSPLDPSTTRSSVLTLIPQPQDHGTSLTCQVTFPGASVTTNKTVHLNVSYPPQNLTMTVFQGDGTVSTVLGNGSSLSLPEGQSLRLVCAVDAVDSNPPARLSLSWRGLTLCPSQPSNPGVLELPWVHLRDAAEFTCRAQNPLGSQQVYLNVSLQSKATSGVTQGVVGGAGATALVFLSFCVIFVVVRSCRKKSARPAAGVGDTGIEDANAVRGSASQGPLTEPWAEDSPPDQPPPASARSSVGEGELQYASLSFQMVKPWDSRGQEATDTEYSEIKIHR

[4] = tested on: Trypanosoma cruzi; experiment: Trypanosoma cruzi phosphomannomutase and mannose-1-phosphate guanylyltransferase assay; assay type: functional; conditions: 10 µM
[5] = target: T2, Arginase-2, mitochondrial (Homo sapiens) (UniProt P78540); experiment: in vitro enzyme assay to detect the production of urea directly proportional to the activity of Arginase II; assay type: functional; conditions: 33.3 µM; further: in the data most compounds retested in dose-response had high values
T2 sequence (whole entry): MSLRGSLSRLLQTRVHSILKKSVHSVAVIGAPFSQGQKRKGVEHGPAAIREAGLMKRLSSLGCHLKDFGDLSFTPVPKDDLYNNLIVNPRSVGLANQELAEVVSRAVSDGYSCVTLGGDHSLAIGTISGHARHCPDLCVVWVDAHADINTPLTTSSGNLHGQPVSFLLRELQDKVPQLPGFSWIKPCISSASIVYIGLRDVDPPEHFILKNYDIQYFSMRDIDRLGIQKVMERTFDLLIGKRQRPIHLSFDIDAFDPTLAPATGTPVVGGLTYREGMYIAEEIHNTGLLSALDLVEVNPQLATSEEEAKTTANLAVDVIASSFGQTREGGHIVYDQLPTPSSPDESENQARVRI

[6] = target: T3, Proteasome subunit beta (Trypanosoma cruzi) (UniProt O96673); experiment: Trypanosoma cruzi proteasome chymotrypsin-like activity (TcProtChymo) assay.; further: in the data most compounds retested in dose-response had high values; assay type: functional; conditions: 9.37 µM
T3 sequence (whole entry): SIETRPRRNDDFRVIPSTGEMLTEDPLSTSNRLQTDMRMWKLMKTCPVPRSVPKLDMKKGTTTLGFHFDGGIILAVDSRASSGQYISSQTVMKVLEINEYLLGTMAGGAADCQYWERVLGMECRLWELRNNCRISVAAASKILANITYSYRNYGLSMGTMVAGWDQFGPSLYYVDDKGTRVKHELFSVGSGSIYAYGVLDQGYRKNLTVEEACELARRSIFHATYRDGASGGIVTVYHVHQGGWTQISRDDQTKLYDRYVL

[7] = organism: Homo sapiens; experiment: To identify inhibition of the IFN signalling (Jak-Stat) pathway via expression of an eGFP reporter gene under the control of an IFN-stimulated response element (ISRE) containing MxA promoter.; assay type: functional; conditions: 30 µM
[8] = target: T4, Tyrosyl-tRNA synthetase, putative (Trypanosoma cruzi (strain CL Brener)) (UniProt Q4DSP6); experiment: Trypanosoma cruzi tyrosyl tRNA synthetase (TcYRS) _High Tyrosine SOP; assay type: functional; conditions: 30 µM; further: in the data most compounds retested in dose-response had high values
T4 sequence (whole entry): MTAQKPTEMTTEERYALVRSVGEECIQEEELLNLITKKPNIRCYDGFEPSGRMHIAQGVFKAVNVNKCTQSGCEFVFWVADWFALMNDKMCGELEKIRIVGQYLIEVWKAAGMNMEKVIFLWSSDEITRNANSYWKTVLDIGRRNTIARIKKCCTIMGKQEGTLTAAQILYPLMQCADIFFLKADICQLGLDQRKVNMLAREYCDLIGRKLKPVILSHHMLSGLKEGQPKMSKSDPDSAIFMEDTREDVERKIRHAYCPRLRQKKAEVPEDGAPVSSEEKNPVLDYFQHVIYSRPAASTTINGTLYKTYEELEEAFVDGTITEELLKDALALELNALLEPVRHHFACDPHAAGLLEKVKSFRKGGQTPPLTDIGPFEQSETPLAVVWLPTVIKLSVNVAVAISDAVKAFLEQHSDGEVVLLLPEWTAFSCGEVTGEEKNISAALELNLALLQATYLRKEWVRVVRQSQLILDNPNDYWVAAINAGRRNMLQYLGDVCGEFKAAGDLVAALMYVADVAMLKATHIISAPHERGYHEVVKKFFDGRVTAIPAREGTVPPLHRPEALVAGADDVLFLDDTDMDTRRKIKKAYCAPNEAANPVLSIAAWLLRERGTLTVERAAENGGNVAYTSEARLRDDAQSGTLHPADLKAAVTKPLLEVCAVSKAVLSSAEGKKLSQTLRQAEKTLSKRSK

[9] = target: T4, Tyrosyl-tRNA synthetase, putative (Trypanosoma cruzi (strain CL Brener)); experiment: Trypanosoma cruzi tyrosyl tRNA synthetase (TcYRS) SOP; assay type: functional; conditions: 30 µM
[10] = target: Chromo domain-containing protein 1 (Saccharomyces cerevisiae (strain ATCC 204508 / S288c) (Baker's yeast)) (UniProt P32657); experiment: ScCHD-1 Enzyme Inhibition Assay; assay type: functional; conditions: 30 µM; further: in the data most compounds retested in dose-response had high values
Chromo domain-containing protein 1 (Saccharomyces cerevisiae (strain ATCC 204508 / S288c) (Baker's yeast)), sequence (P32657 whole entry, the tested form may be a part): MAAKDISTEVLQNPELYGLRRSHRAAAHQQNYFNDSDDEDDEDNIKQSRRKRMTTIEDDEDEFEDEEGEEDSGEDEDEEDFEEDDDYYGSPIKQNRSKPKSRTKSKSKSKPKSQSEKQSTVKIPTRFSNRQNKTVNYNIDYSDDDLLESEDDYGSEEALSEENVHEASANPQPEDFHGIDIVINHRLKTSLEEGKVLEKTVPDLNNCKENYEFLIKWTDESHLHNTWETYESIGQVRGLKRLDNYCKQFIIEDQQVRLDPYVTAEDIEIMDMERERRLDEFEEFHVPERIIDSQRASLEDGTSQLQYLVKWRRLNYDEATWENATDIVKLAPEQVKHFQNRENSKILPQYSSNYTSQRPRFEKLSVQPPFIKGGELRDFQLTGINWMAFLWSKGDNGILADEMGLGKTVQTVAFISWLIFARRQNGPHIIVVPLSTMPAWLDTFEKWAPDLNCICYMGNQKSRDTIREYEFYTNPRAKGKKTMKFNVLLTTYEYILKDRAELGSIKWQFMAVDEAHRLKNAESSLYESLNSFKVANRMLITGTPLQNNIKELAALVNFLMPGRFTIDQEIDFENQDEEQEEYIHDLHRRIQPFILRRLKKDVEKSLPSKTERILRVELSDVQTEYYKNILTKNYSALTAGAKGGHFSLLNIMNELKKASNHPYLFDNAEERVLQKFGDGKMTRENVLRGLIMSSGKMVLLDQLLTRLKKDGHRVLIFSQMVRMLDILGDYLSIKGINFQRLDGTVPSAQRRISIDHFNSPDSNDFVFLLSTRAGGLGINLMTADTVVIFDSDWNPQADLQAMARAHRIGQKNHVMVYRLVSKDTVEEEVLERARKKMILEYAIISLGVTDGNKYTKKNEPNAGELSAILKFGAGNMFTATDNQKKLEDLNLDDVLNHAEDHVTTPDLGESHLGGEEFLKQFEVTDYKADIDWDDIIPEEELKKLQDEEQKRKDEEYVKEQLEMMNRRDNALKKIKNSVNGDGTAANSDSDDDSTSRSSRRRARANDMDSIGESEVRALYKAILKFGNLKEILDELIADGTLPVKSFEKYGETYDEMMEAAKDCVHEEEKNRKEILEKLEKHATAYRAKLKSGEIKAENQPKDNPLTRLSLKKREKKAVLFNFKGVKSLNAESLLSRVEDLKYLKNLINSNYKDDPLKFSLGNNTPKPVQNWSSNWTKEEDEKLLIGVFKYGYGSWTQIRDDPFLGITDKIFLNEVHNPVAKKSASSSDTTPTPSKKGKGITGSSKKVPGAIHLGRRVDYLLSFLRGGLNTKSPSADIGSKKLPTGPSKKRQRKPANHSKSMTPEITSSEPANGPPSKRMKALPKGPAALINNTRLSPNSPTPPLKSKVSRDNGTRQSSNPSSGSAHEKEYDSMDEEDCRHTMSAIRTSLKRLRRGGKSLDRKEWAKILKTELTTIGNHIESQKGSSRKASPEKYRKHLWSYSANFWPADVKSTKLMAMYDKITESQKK

| Structure (SMILES) | Percent Effect [1] | Percent Effect [2] | Percent Effect [3] | Percent Effect [4] | Percent Effect [5] | Percent Effect [6] | Percent Effect [7] | Percent Effect [8] | Percent Effect [9] | Percent Effect [10] |
| --- | --- | --- | --- | --- | --- | --- | --- | --- | --- | --- |
| c1csc(-c2nc(CN3CCn4c(nnc4C4CC4)C3)co2)c1 | -2.65% | 5.33% | 1.96% | -3.41% | 2.66% | 9.58% | 7.72% | 6.84% | 5.13% | -5.6% |
| COCC(C)NC(=O)c1cc(Br)c2c(c1)OCCO2 (stereo not given) | -0.916% | 5.33% | 4.72% | -4.82% | 8.43% | 8.74% | 10.6% | -2.63% | 2.56% | -7.03% |
| CCOC1COC2(CCN(Cc3cccc(F)c3)CC2)C1 (stereo not given) | -1.34% | 14.3% | -2.76% | -1.13% | 0.457% | 5.75% | 21.4% | 2.9% | 7.5% | -7.79% |
| CCc1nc(C2CCCN2C(=O)c2ccc3c(c2)nc(C)n3C)no1 (stereo not given) | -0.423% | -2.67% | 4.72% | -2.41% | 1.77% | 3.31% | 7.34% | 1.58% | 0% | -6.99% |
| Cc1cnn(C2CCCN(C(=O)c3sccc3C#N)C2)c1 (stereo not given) | -7.04% | 0% | -9.94% | -1.78% | -2.05% | -3.33% | 30.2% | 0.478% | 1.21% | -3.26% |
| Cn1cc(NC(=O)N2CCC(CN3CCCC3)CC2)ccc1=O | -0.732% | 7.69% | 7.22% | -1.78% | 11.1% | 1.79% | 14.5% | 3.35% | 6.02% | 0.924% |
| Cc1ccc(-c2nc(CCNC(=O)NC3CCN(C)CC3)co2)cc1 | -4.38% | 8% | -2.04% | 1.81% | -4.88% | 12.3% | 9.37% | 3.68% | 5.13% | -12.9% |
| Cc1cnn(CC2CCCN2C(=O)c2ccc(C(N)=O)cn2)c1 (stereo not given) | -5% | 15.4% | 2.02% | 5.92% | 2.05% | 9.47% | 12.1% | 0.478% | 13.2% | -6.88% |
| Cc1nc(CN(C)C2CCN(Cc3ccc4ccccc4n3)C2)no1 (stereo not given) | 0.184% | -5.2% | -6.12% | 7.28% | -9.22% | 20.4% | 10.1% | 21.6% | 30.6% | -10.1% |
| COc1ccc(-c2nc(CN3CCc4c(ncn4C)C3)cs2)cc1 | -0.999% | -12.8% | -13.6% | 3.66% | 0.41% | 13.4% | 18.6% | 18.7% | 22.9% | 4.88% |
| O=C(NCc1cc(O)ncn1)C1COc2ccccc2C1 (stereo not given) | -3.59% | 10.8% | 17.9% | 3.59% | 12.9% | 13% | 9.77% | 5.85% | 17.1% | -2.86% |
| COCCc1noc(CN2CCCCC2Cn2nc(C)cc2C)n1 (stereo not given) | -2.9% | -2.6% | 13.8% | -1.68% | 2.25% | -3.51% | -5.82% | 0.98% | 7.06% | 9% |
| CCOCC1CC2(CCN(Cc3ccccn3)CC2)CO1 (stereo not given) | -9.03% | 1.3% | 1.88% | 0.292% | -2.83% | 11.7% | -4.94% | 2.63% | 5.13% | 16.1% |
| O=c1cccnn1CC1CN(Cc2ccsc2)Cc2nccn2C1 (stereo not given) | -8.45% | -40.3% | 11% | -1.66% | 3.64% | 8.91% | -4.15% | 14.2% | 15.4% | 4.94% |
| COc1ccc(C(=O)NCCCn2ccnc2)c(OC)n1 | -2.17% | 24.7% | 1.39% | 3.75% | 0% | 10.6% | 11.6% | 6.76% | 22.5% | -12.8% |
| CC(C)=CCN1CCC(c2nccn2Cc2cscn2)CC1 | -6.89% | 5.41% | 7.33% | 9.8% | -5.94% | 9.07% | -16% | 6.92% | 14.6% | -4.64% |
| CC(O)(CN1CCC2(CC1)OCCO2)c1cccc(C(F)(F)F)c1 (stereo not given) | 1.91% | 10.4% | 8.88% | -0.187% | -2.25% | 2.98% | 18.4% | 3.92% | 21.2% | -7.48% |
| CC(Cn1cccn1)NC(=O)NCc1ccccn1 (stereo not given) | -2.65% | 8% | -5.88% | -5.22% | 1.33% | 7.04% | 13.9% | 1.58% | 10.3% | -11% |
| Cn1ccnc1CN1CCCC1c1noc(C2CC2)n1 (stereo not given) | -1.78% | 0% | -0.931% | 0% | 1.33% | 6.19% | -3.87% | 5.79% | 10.3% | -4.32% |
| COCCN1CCN(Cc2cccc(OCC(N)=O)c2)CC1C (stereo not given) | -6.03% | 0% | -0.422% | -3.81% | -0.887% | -0.255% | 7.49% | 2.63% | 0% | -4.22% |
| COC(=O)NCc1cc2n(n1)CCCN(C(C)=O)C2 | -9.99% | 5.41% | -0.0271% | -3.98% | -2.45% | 7.19% | -0.185% | 4.79% | 12.2% | -3.29% |
| c1ccc(-n2ccc(CN3CCCC3Cn3cccn3)n2)cc1 (stereo not given) | -2.21% | -49.4% | 9.5% | -5.97% | -7.17% | 8.25% | 11.5% | 0% | -11.8% | 3.12% |
